How the values were obtained:
Experiment in all cases: PBM binding z-score (relative to random genomic background probes); higher = stronger binding; sequences stand for … in GC…GCGATTGACAGCGTAGAATGAAGG
[1] = system: FXR:RXRa (NR concentration 270 nM, RXRa partner concentration 90 nM)
Outline: (§1)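 Binding z-scores were set against random background probes. The data came from custom Agilent 4×180K protein-binding microarrays carrying double-stranded probes with 34-nt variable regions, incubated 1 h with ligand-free nuclear receptor dimers. Partner-specific antibodies detected binding, and scanned fluorescence was regression-normalized.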

[2] = system: LXRa:RXRa (NR concentration 270 nM, RXRa partner concentration 90 nM)
Outline: as §1

[3] = system: LXRa homodimer (NR concentration 270 nM)
Outline: as §1

[4] = system: LXRb:RXRa (NR concentration 270 nM, RXRa partner concentration 90 nM)
Outline: as §1

[5] = system: LXRb homodimer (NR concentration 270 nM)
Outline: as §1

[6] = system: PPARa:RXRa (NR concentration 270 nM, RXRa partner concentration 90 nM)
Outline: as §1

[7] = system: PPARg:RXRa (NR concentration 180 nM, RXRa partner concentration 90 nM)
Outline: as §1

[8] = system: PPARg:RXRa 270nM:90nM, anti-RXR (NR concentration 270 nM, RXRa partner concentration 90 nM)
Outline: as §1

[9] = system: PPARg:RXRa 30nM:10nM, anti-RXR (NR concentration 30 nM, RXRa partner concentration 10 nM)
Outline: as §1

[10] = system: PPARg:RXRa 90nM:30nM, anti-RXR (NR concentration 90 nM, RXRa partner concentration 30 nM)
Outline: as §1

[11] = system: PPARg:RXRa DBDmut IVT, anti-RXR (DBD mutation: RXRa K156A/R161A, NR concentration 270 nM, RXRa partner concentration 90 nM)
Outline: as §1

[12] = system: PPARg:RXRa IVT, anti-PPARg (NR concentration 270 nM, RXRa partner concentration 90 nM)
Outline: as §1

[13] = system: PPARg DBDmut:RXRa IVT, anti-PPARg (DBD mutation: PPARg1 K132A/R137A, NR concentration 270 nM, RXRa partner concentration 90 nM)
Outline: as §1

[14] = system: PPARg DBDmut IVT, anti-PPARg (DBD mutation: PPARg1 K132A/R137A, NR concentration 270 nM)
Outline: as §1

[15] = system: PPARg homodimer (NR concentration 180 nM)
Outline: as §1

[16] = system: PXR:RXRa (NR concentration 270 nM, RXRa partner concentration 90 nM)
Outline: as §1

[17] = system: PXR homodimer (NR concentration 270 nM)
Outline: as §1

[18] = system: RARa:RXR (NR concentration 270 nM, RXRa partner concentration 90 nM)
Outline: as §1

[19] = system: RARa homodimer (NR concentration 270 nM)
Outline: as §1

[20] = system: RARb:RXRa (NR concentration 270 nM, RXRa partner concentration 90 nM)
Outline: as §1

Sequence | PBM binding z-score [1] | PBM binding z-score [2] | PBM binding z-score [3] | PBM binding z-score [4] | PBM binding z-score [5] | PBM binding z-score [6] | PBM binding z-score [7] | PBM binding z-score [8] | PBM binding z-score [9] | PBM binding z-score [10] | PBM binding z-score [11] | PBM binding z-score [12] | PBM binding z-score [13] | PBM binding z-score [14] | PBM binding z-score [15] | PBM binding z-score [16] | PBM binding z-score [17] | PBM binding z-score [18] | PBM binding z-score [19] | PBM binding z-score [20]
CCTAGTTGGTCAAGGTCACACTCGCTATAGGTAC | 3.95 | 3.53 | 2.41 | 3.43 | 0.997 | 3.86 | 2.85 | 3.32 | 1.24 | 2.41 | 2.46 | 3.35 | 0.792 | 0.878 | 3.44 | 3.95 | 2.21 | 4.18 | 2.57 | 3.85
GCGACTGGCGCAAAGCAGGTTACCATAAGGTTGG | -0.457 | -0.431 | -0.662 | -0.683 | -1.4 | -0.182 | 0.258 | -0.247 | -0.734 | -0.475 | -0.223 | -0.321 | -1.05 | -1.11 | -0.736 | -0.34 | -0.486 | -0.0579 | -0.958 | -0.386
ATCGAAAGCTCGTGAGGTGAGTATACAGAAAGGC | -0.207 | -0.537 | -0.718 | -0.546 | -0.682 | -0.128 | 0.416 | 0.00274 | 0.112 | -0.368 | -0.799 | 0.0817 | 0.275 | 0.0739 | -0.405 | -0.403 | -0.674 | -0.104 | -0.351 | 0.0466
AGGATGAGGTTAAGATCAGGGAAACAGAATACAT | 2.5 | 2.06 | 0.0836 | 2.16 | 0.492 | 3.06 | 1.63 | 1.38 | 0.783 | 1.01 | -0.114 | 0.973 | 0.72 | 0.516 | 1.27 | 1.56 | 1.2 | 1.9 | 1.63 | 2.1
TAGCCTATGTCAGATCGGGCCAGTATACGCTATA | -0.25 | -0.56 | -0.38 | -0.651 | -0.818 | -0.546 | 0.0766 | -0.557 | -0.477 | -0.278 | -0.342 | -0.424 | -0.269 | -0.692 | -1.19 | -0.323 | -0.853 | 0.184 | -0.755 | 0.0129
ACCAGCAGGCCAAGTTTGGGTCACTCAAACAAAG | 0.266 | -0.108 | -0.521 | 0.635 | -0.887 | 1.31 | -0.217 | 0.223 | -0.767 | -0.323 | -0.512 | 0.814 | -0.754 | -1.36 | 0.25 | 0.747 | -0.419 | 1.27 | -0.97 | 1.89
ACTTACGGGTCCACGAGGTTATAGCACGCGTATA | 0.87 | 0.822 | 0.478 | 1.39 | 0.189 | 1.6 | 1.01 | 0.696 | 0.165 | 0.469 | 0.0725 | 0.67 | 0.473 | 0.278 | 0.407 | 1.48 | 1.01 | 1.8 | 0.384 | 1.15
